# Results: PubChem BioAssay (NCATS)
# Results filed as inconclusive are left out. For some of these results: Entries with a potency or affinity are not part of this list. Activity calls are given as the source filed them. Unless noted, the rule behind the calls is not given here.
# Legend:
# [1] = Ebola virus entry assay, green fluorescence channel
# [2] = Ebola virus entry assay, blue channel fluorescence
# [3] = Ebola virus entry assay, ratio channel
# [4] = qHTS Assay for Identifying Gametocytocidal Compounds (AID 743244; active = well fitted curve in the direction sought with a large enough effect; an effect the other way counts as inactive or inconclusive;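 note: % is set by controls: 0 for no effect and ±100 for the full control effect; actives lower the fluorescent signal which means gametocytes are killed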); details: P. falciparum 3D7 stage III-V gametocytes, alamarBlue, 72 h; max response: stronger effect = lower value
# Procedure, shortened: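 P. falciparum 3D7 stage III–V gametocytes (20,000 cells/well) were exposed to compounds for 72 h at 37 °C, 5% CO2. AlamarBlue was then added for 24 h; decreased resorufin fluorescence (Ex 525/Em 598 nm) indicated loss of viability.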
# [5] = qHTS assay for cell viability of HEK293 cells (AID 743288; active = well fitted curve in the direction sought with a large enough effect; an effect the other way counts as inactive or inconclusive; note: % is set by controls: 0 for no effect and ±100 for the full control effect; nearly all actives have a fitted effect of over 50% in size); details: ATP luminescence (CellTiter-Glo), 18 h, stronger effect = lower value
# Procedure, shortened: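 Environmental chemicals tested in qHTS format against parental HEK293 cells; 18 h treatment, 37 C; read-out ATP luminescence (CellTiter-Glo), 30 min RT development.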
# [6] = qHTS profiling of the MIPE4 collection as inhibitors of Plasmodium falciparum (3D7) proliferation (AID 743344);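 note: scaled between DMSO vehicle wells and 0.29 µM artemisinin as full inhibition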; details: P. falciparum 3D7 in erythrocytes, SYBR Green DNA fluorescence, 72 h; at 28.5 µM (top of the series) unless noted
# Procedure, shortened: (§1)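 Erythrocytes infected with P. falciparum (0.3% parasitemia, 2.5% hematocrit) incubated with compounds 72 h at 37 C, 5% CO2. Lysis with saponin/Triton buffer containing SYBR Green I, overnight at room temperature in the dark; DNA fluorescence (485/535 nm) normalised to 0.29 uM artemisinin and DMSO.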
# [7] = qHTS profiling of the MIPE4 collection as inhibitors of Plasmodium falciparum (DD2) proliferation (Rep 2) (AID 743346); details: P. falciparum Dd2 in erythrocytes, SYBR Green DNA, 72 h; at 28.5 µM (top of the series) unless noted
# Procedure, shortened: as §1
# [8] = qHTS profiling of the MIPE4 collection as inhibitors of Plasmodium falciparum (HB3) proliferation (AID 743347);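 note: plate controls were DMSO vehicle wells for no effect and artemisinin wells for full effect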; details: P. falciparum HB3 in erythrocytes, SYBR Green DNA, 72 h; at 28.5 µM (top of the series) unless noted
# Procedure, shortened: as §1
# [9] = qHTS assay for small molecule agonists of the antioxidant response element (ARE) signaling pathway measured by Nrf2-dependant transcriptional activity (AID 720636; active = well fitted curve in the direction sought with a large enough effect in the repeat runs; an effect the other way counts as inactive or inconclusive;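 note: HepG2 cells with an ARE-driven luciferase reporter; % of control where 0% means no effect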); details: ARE-luc HepG2, Nrf2 luciferase reporter, 16 h; series mostly up to 92.4 µM
# Procedure, shortened: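 HepG2 ARE-luc reporter line, 1% dialyzed FBS; 6 hr attachment at 37 C, compound pinned in, 16 hr at 37 C/5% CO2; ONE-Glo, 30 min RT, luminescence read.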
# [10] = qHTS assay for small molecule agonists of the antioxidant response element (ARE) signaling pathway measured by Nrf2-dependant transcriptional activity - cell viability counter screen (AID 720653; active = well fitted curve in the direction sought with a large enough effect in the repeat runs; an effect the other way counts as inactive or inconclusive; note: % is set by controls: 0 for no effect and ±100 for the full control effect); details: ARE-bla HepG2 viability, CellTiter-Glo ATP luminescence, 16 h; stronger effect = lower value
# Procedure, shortened: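 ARE-bla HepG2 cells (2,000/well) rested 5 hrs at 37C/5% CO2, then exposed to compounds in DMSO for 16 hrs. Viability was read in the same wells as intracellular ATP by luminescence, 30 min at room temperature after reagent addition.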
# [11] = qHTS profiling of the MIPE4 collection as inhibitors of Plasmodium falciparum (DD2) proliferation (AID 743345); details: P. falciparum Dd2 in erythrocytes, SYBR Green DNA, 72 h; at 28.5 µM (top of the series) unless noted
# Procedure, shortened: as §1
# Throughout, for efficacy: 0% is about no effect.
smiles,measurement,setting,value
CO[C@@H]1[C@@H](OC(N)=O)[C@@H](O)[C@H](Oc2ccc3c(O)c(NC(=O)c4ccc(O)c(CC=C(C)C)c4)c(=O)oc3c2C)OC1(C)C,efficacy,[1],15.5% (inactive)
same,outcome,[2],inactive
O=C1c2ccccc2CCc2ccccc21,efficacy,[1],12.1% (inactive)
same,outcome,[2],inactive
CNCC(O)c1ccc(O)c(O)c1 (centres undefined),efficacy,[1],44.4% (inactive)
same,outcome,[3],inactive
CCn1cc(C(=O)O)c(=O)c2cnc(N3CCCC3)nc21,efficacy,[1],11.6% (inactive)
same,outcome,[3],inactive
CCCCCCCCCC(=O)O[C@H]1CC[C@H]2[C@@H]3CCC4=CC(=O)CC[C@@H]4[C@H]3CC[C@]12C,max response,[4],5.38% (inactive)
same,efficacy,[1],27.8% (inactive)
same,outcome,[2],inactive
CCOP(=S)(OCC)Oc1ccc2c(C)c(Cl)c(=O)oc2c1,max response,[4],-0.845% (inactive)
same,max response,[5],-5.48% (inactive)
same,efficacy,[1],16.9% (inactive)
same,outcome,[2],inactive
Cc1ccsc1/C=C/C1=NCCCN1C,efficacy,[1],-24.4% (inactive)
same,outcome,[3],inactive
OC1(c2ccccc2)CCNCC1,efficacy,[1],9.98% (inactive)
same,outcome,[3],inactive
NC(=O)c1cccnc1,efficacy,[1],-19.3% (inactive)
same,outcome,[3],inactive
Cc1ccnc(NS(=O)(=O)c2ccc(N)cc2)n1,efficacy,[1],-24.3% (inactive)
same,outcome,[3],inactive
COc1cc(CCN)cc(OC)c1OC,max response,[4],17.2% (inactive)
same,efficacy,[1],10.5% (inactive)
same,outcome,[2],inactive
C[N+]1(CCF)[C@@H]2CC[C@H]1CC(OC(=O)C(O)(c1ccccc1)c1ccccc1)C2 (some centres undefined),max response,[4],7.34% (inactive)
same,efficacy,[1],-17.5% (inactive)
same,outcome,[2],inactive
CCCCC(O)/C=C(C)/C=C/C=C/C(=O)N1CCCC1=O (centres undefined),efficacy,[1],-13.9% (inactive)
same,outcome,[3],inactive
CN1CC[C@]23c4c5ccc(O)c4O[C@H]2[C@@H](O)CC[C@H]3[C@H]1C5,max response,[4],10.1% (inactive)
same,efficacy,[1],13.6% (inactive)
same,outcome,[2],inactive
CC[N+](CC)(CC)CCOc1cccc(OCC[N+](CC)(CC)CC)c1OCC[N+](CC)(CC)CC,"parasite growth, % of DMSO control",[6],86%
same,"parasite growth, % of control (lower = inhibition)",[7],133%
same,"growth, % of control",[8],111%
same,efficacy,[1],15.9% (inactive)
same,outcome,[2],inactive
Cc1ncc(CO)c(C=O)c1O,efficacy,[1],-24.1% (inactive)
same,outcome,[3],inactive
CCCCC(CC)COC(=O)c1ccccc1O (centres undefined),efficacy,[1],-34.1% (inactive)
same,outcome,[3],inactive
COc1ccc2c3c1O[C@H]1[C@H](O)CC[C@H]4[C@@H](C2)N(C)CC[C@@]341,max response,[4],-0.489% (inactive)
same,efficacy,[1],-11.3% (inactive)
same,outcome,[2],inactive
NCc1ccc(S(N)(=O)=O)cc1,efficacy,[1],-17.9% (inactive)
same,outcome,[3],inactive
COc1cc2nc(Cl)nc(N)c2cc1OC,efficacy,[1],-33.8% (inactive)
same,outcome,[3],inactive
CC(C)CCCC(C)NCCC(C)C (centres undefined),efficacy,[1],-17.9% (inactive)
same,outcome,[3],inactive
CC(C)(C)C1CCC(CC2=C(O)c3ccccc3C(=O)C2=O)CC1 (centres undefined),efficacy,[1],-22.8% (inactive)
same,outcome,[3],inactive
O=c1[nH]c2ccccc2n1C1CCNCC1,efficacy,[1],-18% (inactive)
same,outcome,[3],inactive
c1ccc(CN2CCNCC2)cc1,max response,[4],8.43% (inactive)
same,efficacy,[1],-15.2% (inactive)
same,outcome,[2],inactive
FC1(F)C(F)(F)C(F)(F)C2(F)C(F)(F)C(F)(F)C(F)(F)C(F)(F)C2(F)C1(F)F (centres undefined),efficacy,[1],-14% (inactive)
same,outcome,[3],inactive
COc1cccc([C@@]2(O)CCCC[C@@H]2CN(C)C)c1,max response,[4],5.95% (inactive)
same,efficacy,[1],-12.5% (inactive)
same,outcome,[2],inactive
O=C(Nc1ccc(Br)cc1)c1cc(Br)cc(Br)c1O,max response,[4],3.6% (inactive)
same,efficacy,[1],-20.2% (inactive)
same,outcome,[2],inactive
CN1CC[C@]23c4c5ccc(O)c4O[C@H]2[C@@H](O)C=C[C@H]3[C@H]1C5,efficacy,[1],19.5% (inactive)
same,outcome,[3],inactive
Cc1cc(NS(=O)(=O)c2ccc(N)cc2)nc(C)n1,efficacy,[1],-28.1% (inactive)
same,outcome,[3],inactive
CN(C)[C@@H]1C(=O)C(C(N)=O)=C(O)[C@@]2(O)C(=O)C3=C(O)c4c(O)cccc4C[C@H]3C[C@@H]12,efficacy,[1],167% (inactive)
same,AC50,[3],17.8 µM (active)
CC1(C)C(C=C(Cl)Cl)C1C(=O)OC(C#N)c1cccc(Oc2ccccc2)c1 (centres undefined),outcome,[9],inactive
same,max response,[10],-2.42% (inactive)
same,max response,[4],-13.8% (inactive)
same,max response,[5],-3.3% (inactive)
same,efficacy,[1],-14.1% (inactive)
same,outcome,[2],inactive
CC(N)CCCC(C)(C)O (centres undefined),efficacy,[1],-22.7% (inactive)
same,outcome,[3],inactive
O=c1[nH]cnc2[nH]ncc12,max response,[4],-1.56% (inactive)
same,"parasite growth, % of DMSO control",[6],105%
same,"parasite growth remaining, % of DMSO control (lower = more inhibition)",[11],91.2%
same,"parasite growth, % of control (lower = inhibition)",[7],153%
same,"growth, % of control",[8],93.3%
same,efficacy,[1],-34% (inactive)
same,outcome,[2],inactive
NS(=O)(=O)c1cc2c(cc1Cl)NC(C(Cl)Cl)NS2(=O)=O (centres undefined),efficacy,[1],-21% (inactive)
same,outcome,[3],inactive
COc1ccc(Cc2cnc(N)nc2N)cc1OC,efficacy,[1],-23.5% (inactive)
same,outcome,[3],inactive
Cc1ccc(C(=O)c2ccc(CC(=O)O)n2C)cc1,efficacy,[1],11.5% (inactive)
same,outcome,[3],inactive
